HT1080 IDH1KD tx: qHTS for induction of synthetic lethality in tumor cells producing 2HG: qHTS for the HT-1080-IDH1KD cell line; HT-1080 IDH1 knockdown viability, ATP luminescence, 48 h; Potency, µM (series often up to 46.1 µM), for the others: at the highest dose activity, negative = toxicity, most hits filed as cytotoxic; 360,000 tested, 2% active; AID 686971, 2013;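 further: potency means the concentration at half of the fitted maximal effect; 0% = DMSO wells and -100% = cell-free medium wells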
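% activity derives from luminescence (CellTiter-Glo), normalised to DMSO and no-cell wells. HT-1080-IDH1KD cells, 750/well, had 48 h compound exposure at 37 °C.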
IL-1B inflam inh: qHTS for Inhibitors of Inflammasome Signaling: IL-1-beta AlphaLISA Primary Screen; activity change, % at 57.5 µM; AID 743279, 2014; THP-1 LPS/ATP IL-1B secretion, AlphaLISA, 16 h; stronger effect = lower value; 360,000 tested, 4.7% active; in the data active means activity change below about -50%; inconclusive means mostly about -30% to -49%
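Secreted IL-1B measured by AlphaLISA bead assay after 16 h compound exposure of THP-1 cells; compounds (final up to 57.5 uM) added 1 h before LPS (250 ng/mL) and ATP (1.25 mM) stimulation; lower signal means less secretion.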
TDP1 cell noCPT: qHTS for Inhibitors of human tyrosyl-DNA phosphodiesterase 1 (TDP1): qHTS in cells in absence of CPT; DT40 Tdp1-/- hTDP1 cells, no CPT, ATP luminescence, 48 h; 420,000 tested, 15% active; Potency, µM (top dose mostly 46.2 µM), for the others: at the top dose activity change, negative = growth inhibition, hits mostly inhibitors; further: potency means the concentration at half of the fitted maximal effect; nearly all actives have a fitted effect of over 55% in size
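Compound effects on proliferation are scored in DT40 Tdp1-/-;hTDP1 cells in the absence of CPT. ATP levels (CellTiter-Glo luminescence) are recorded after a ≥48 hr, 37 °C incubation.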
ELG1 repair inh: qHTS screen for small molecules that inhibit ELG1-dependent DNA repair in human embryonic kidney (HEK293T) cells expressing luciferase-tagged ELG1; HEK293T ELG1-luciferase reporter, luminescence, 16 h; DNA damage induced by 5-fluorouridine; Potency, µM (doses to about 46.1 µM), without a hit: top-dose activity change, negative = inhibition, most hits filed as inhibitors; 330,000 tested, 2.3% active; AID 504467, 2011; further: potency means the concentration at half of the fitted maximal effect; nearly all actives have a fitted effect of over 55% in size
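DMSO vehicle served as the neutral condition. Each well held 2,000 cells given 5-fluorouridine plus compound; after 16 hr at 37 °C/5% CO2, ONE-Glo was added and luciferase measured 30 min later.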
TDP1 cell CPT: qHTS for Inhibitors of human tyrosyl-DNA phosphodiesterase 1 (TDP1): qHTS in cells in presence of CPT. chicken DT40 Tdp1-/-;hTDP1 cells + 20 nM CPT, ATP luminescence, 48 h. Potency, µM (titrated, usually from 46.2 µM), for inactives: top-dose activity change, negative = growth inhibition, actives largely listed as inhibitors. 420,000 tested, 12% active. AID 686979, 2013; further: potency means the concentration at half of the fitted maximal effect; nearly all actives have a fitted effect of over 55% in size
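Cell growth measured by CellTiter-Glo luminescence after a minimum 48 h, 37 C compound exposure with 20 nM CPT in Tdp1-knockout DT40 cells stably expressing hTDP1, seeded 400/well; qHTS titration format.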
HT1080-NT tox: qHTS for induction of synthetic lethality in tumor cells producing 2HG: qHTS for the HT-1080-NT fibrosarcoma cell line. HT-1080-NT fibrosarcoma viability, CellTiter-Glo ATP luminescence, 48 h. 360,000 tested, 1.6% active. Potency, µM (doses to about 46.1 µM), inactives show at the highest dose activity, negative = less viability, most hits filed as cytotoxic;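 further: NT is the 2HG producing partner of a matched IDH1 knockdown line; potency means the concentration at half of the fitted maximal effect; 0% = DMSO-treated cells and -100% = media-only wells without cells; nearly all actives have a fitted effect of over 55% in size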
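Fibrosarcoma NT cells, 750 per well in 5% FBS RPMI, were exposed to compound for 48 hours. Viability: CellTiter-Glo luminescence.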
Active calls of the source: *; i = inactive; ? = inconclusive; · = not tested or not shown; ! = a repeat was not active. An excerpt weighted towards active compounds, which were near 19% of everything screened. Unless noted, the call rests on the fitted dose curve; in most records, active means well fitted curve in the direction sought with a large enough effect; inconclusive means small, poorly fitted or top-dose-only effect, or another doubt; inactive means no such curve, though single readings can be large; an effect the other way counts as inactive or inconclusive. Unless noted, on the % scale 0 is the no-effect control and ±100 the full control effect.

SMILES	HT1080 IDH1KD tx	IL-1B inflam inh	TDP1 cell noCPT	ELG1 repair inh	TDP1 cell CPT	HT1080-NT tox
CCc1cccc2c1NC(=O)C2=O	-3%	28	-14%	·	19%	1%
COc1cc(Br)c(C(C)NC(=O)c2cccc(Br)c2)cc1OC (configuration not stated)	?	-2	23µM*	-25%	26µM*	-25%
COc1ccc(-c2c(-c3ccsc3)oc3ccc(N4CCOCC4)cc23)cn1	4%	-11	16µM*	·	?	0%
COc1ccc(-c2cc(C(=O)N3CCN(c4ccccc4)CC3)no2)cc1	?	-53*	21µM*!	?	18µM*!	-20%
Clc1ccc(OCc2nn3c(-c4ccco4)nnc3s2)cc1	-2%	-17	18µM*	-10%	?	-1%
Cc1ncsc1CCC(=O)N1CCCC(Nc2ccc(F)c(F)c2)C1 (configuration not stated)	-7%	9	?	-7%	13µM*	-4%
CCN1CCN(C(=O)c2ccc(CSc3ccc(C)cc3)cc2)CC1	-28%	-54*	13µM*	-2%	?	?
CCOc1ccc(S(=O)(=O)N2CCC(c3ccncc3)CC2)cc1	·	·	?	·	12µM*	·
O=C(OCc1ccccc1Cl)c1ccc(-c2nnn(Cc3ccccc3)n2)cc1	·	·	?	·	-2%	·
CC(NC(=O)Cc1cccs1)c1ccc2c(c1)OCO2 (configuration not stated)	-15%	0	-17%	1%	4%	4%
CCCCC1(O)CC(C(F)(F)F)=NN1C(=O)COc1ccccc1 (configuration not stated)	?	14	?	?	?	-26%
Cc1ccc(C(O)(c2ccccc2)c2ccccc2C(C)N(C)C)c(C)c1 (configuration not stated)	?	-68*	18µM*	-9%	?	?
CC(N)c1csc(Nc2ccc(S(C)(=O)=O)cc2)n1 (configuration not stated)	0%	-3	0%	·	16%	7%
O=C(CCCCn1c(=O)c2ccccc2n(Cc2ccccc2F)c1=O)NCc1ccccc1Cl	·	·	5.2µM*	·	8.2µM*	·
Cn1cnc(S(=O)(=O)N2CCCC(c3cc(C(=O)Nc4ccc(F)c(Cl)c4)no3)C2)c1 (configuration not stated)	?	-10	?	·	?	?
CCNc1nn2ccccc2c1/C=C(\C#N)C(=O)OCC	4%	-21	16µM*	-9%	?	3%
COc1ccc(-n2c(=O)c3c(c4cc(OC)ccc4n3C)n(Cc3ccc(F)cc3Cl)c2=O)cc1	·	·	?	·	-13%	·
O=C(CCN1C(=O)C2C3C=CC(C3)C2C1=O)Nc1ccccn1 (configuration not stated)	-1%	16	-5%	·	-2%	-2%
COc1ccc(C(=O)Nc2ccccc2N2CCOCC2)cc1S(=O)(=O)N1CCOCC1	9%	0	?	-13%	?	16%
Cc1ccc(S(=O)(=O)CCC(=O)Nc2ccccc2Br)cc1	3%	-6	24%	-4%	-3%	11%
COc1ccc2c(c1)cc1c(=O)n(CC(=O)NCCCc3ccccc3)nc(C)n12	·	·	-2%	·	-2%	·
CC(C)Oc1ccc(Cc2cnc(=S)[nH]c2N)cc1	3%	0	?	10%	-26%	3%
COCCN(C(=O)CSc1nnc(-c2ccccc2C)n1C)c1c(N)n(Cc2ccccc2)c(=O)[nH]c1=O	4%	13	11%	-18%	16%	2%
O=C(CN1C(=O)C(=O)N(CCC2=CCCCC2)C1=O)c1c[nH]c2ccccc12	-8%	-59*	?	2%	-13%	-4%
CC1CCCN1c1ccnc2cc(Cl)ccc12 (configuration not stated)	-14%	-1	16µM*	·	29µM*	-12%
SMILES	HT1080 IDH1KD tx	IL-1B inflam inh	TDP1 cell noCPT	ELG1 repair inh	TDP1 cell CPT	HT1080-NT tox
Cc1nn(C(C)C(=O)NCCN2CCCC2)c(=O)c2c1sc1ccccc12 (configuration not stated)	17%	11	5%	-2%	-11%	-1%
Cc1ccccc1C(=O)O/N=C/c1c(N2CCOCC2)n(C)c2ccccc12	2.5µM*	37	1.3µM*	?	1.5µM*	2.8µM*
COC(=O)[C@@]12CCCN1[C@H](c1ccc(-c3ccccc3)cc1)[C@H]1C(=O)N(C)C(=O)[C@H]12	2%	4	?	-11%	?	0%
C=CCn1c(SCC(=O)O)nc2sc(CC)cc2c1=O	2%	6	-28%	8%	5%	16%
O=C1C=CC(=O)N1c1cccc(-c2ccccc2)c1	?	-65*	0.73µM*	10%	0.65µM*	21µM*
CSc1ccc(CCNC(=O)C2CCN(c3nc4ccccc4nc3C(F)(F)F)CC2)cc1	·	·	12µM*	·	15µM*	·
O=C(NCCc1cccc(Cl)c1)c1cccc(-n2cnnn2)c1	3%	6	?	-4%	?	6%
COc1cccc(/C=C2\SC(=S)N(CCCC(=O)N3CCCCC3CCO)C2=O)c1 (configuration not stated)	-3%	-70*	16µM*	?	?	-8%
CN(C)S(=O)(=O)c1ccc(Cl)c(C(=O)Nc2ccc(S(=O)(=O)N3CCOCC3)cc2)c1	0%	8	9.2µM*	16µM*	10µM*	0%
COc1ccc(S(=O)(=O)N2CCN(C(=O)CN3C(=O)NC(C)(C)C3=O)CC2)cc1	-3%	0	3%	0%	-4%	-5%
CC(=O)N(/N=C/c1cccc(C)c1)c1nc(-c2ccc(Br)cc2)cs1	-2%	61	?	2%	21µM*	7%
CCOc1ccccc1C(=O)OCC(=O)NCCNC(=O)COC(=O)c1ccccc1OCC	11%	i	-4%	9%	-1%	13%
CCOc1ccc2nc(N(Cc3cccnc3)C(=O)C3CCCCC3)sc2c1	·	·	-24%	·	?	·

Compound activity (PubChem)
